Test results reported in PubChem BioAssay (NCI).
Values joined by “and” are separate entries in the source; they are usually repeats but may differ in a detail not shown here. Identical values can stand only once. About 79,000 compounds went through this panel and 15% of them were active in at least one assay; those are over-represented in the sample as a whole. A structure can be active in one record and inactive in another. Active and inactive are the calls of the source. Cut-off read from the data, not from the text of the source: active = growth inhibition above about 70%; inactive = the rest.

Key:
[1] = NCI Yeast Anticancer Drug Screen. Data for the wt2 strain (AID 169);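 note: 0% = growth of vehicle-treated yeast cultures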; conditions: S. cerevisiae wt2 strain growth inhibition, stronger effect = higher value
How it was run: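 Treated yeast vs. vehicle-treated yeast: growth inhibition determined.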

[2] = NCI Yeast Anticancer Drug Screen. Data for the mlh1 strain (AID 171);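 note: 0% = growth of vehicle-treated control cultures of the same strain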; conditions: S. cerevisiae mlh1 strain growth inhibition, stronger effect = higher value
How it was run: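 A yeast strain with a defined genetic lesion serves as the test organism. Cultures receive compound or vehicle, and growth is measured.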

[3] = NCI Yeast Anticancer Drug Screen. Data for the sgs1 strain (AID 173);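 note: 0% = growth of vehicle-only control cultures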; conditions: S. cerevisiae sgs1 mutant, stronger effect = higher value
How it was run: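 A genetically defined yeast mutant is incubated with the test compound, and its growth is compared to that of the same strain given vehicle.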

[4] = NCI Yeast Anticancer Drug Screen. Data for the mlh1 rad18 strain (AID 175); conditions: S. cerevisiae mlh1 rad18 strain growth inhibition, stronger effect = higher value
How it was run: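 Steps: expose repair-defective yeast to compound; measure growth; express inhibition against vehicle-treated controls.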

[5] = NCI Yeast Anticancer Drug Screen. Data for the rad18 strain (AID 177); conditions: S. cerevisiae rad18 mutant growth inhibition, stronger effect = higher value
How it was run: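 Measured value is growth inhibition of a yeast strain bearing a DNA repair alteration, referenced to vehicle-treated cells.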

[6] = NCI Yeast Anticancer Drug Screen. Data for the rad52 strain (AID 147);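 note: 0% = growth of vehicle-treated control cultures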; conditions: S. cerevisiae rad52 mutant growth inhibition, stronger effect = higher value
How it was run: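 Here a repair-compromised yeast strain receives each compound; its growth is then quantified and normalised to vehicle-only controls.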

[7] = NCI Yeast Anticancer Drug Screen. Data for the wt1 strain (AID 149);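 note: 0% = growth of vehicle-treated wt1 cultures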; conditions: S. cerevisiae wt1 strain (SPY 50644) growth inhibition, stronger effect = higher value
How it was run: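 Measured: growth of wt1 yeast under compound versus vehicle treatment, reported as inhibition.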

[8] = NCI Yeast Anticancer Drug Screen. Data for the rad50EPP+ strain (AID 151);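 note: 0% = growth of vehicle-treated control cultures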; conditions: S. cerevisiae rad50 mutant strain, stronger effect = higher value
How it was run: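 Read-out is yeast growth inhibition relative to vehicle; cells used were the rad50EPP+ strain.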

[9] = NCI Yeast Anticancer Drug Screen. Data for the mgt1 strain (AID 153); conditions: S. cerevisiae mgt1 mutant growth inhibition, stronger effect = higher value
How it was run: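 Measured: inhibition of mgt1 yeast growth by compound, normalized to vehicle-treated cultures.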

[10] = NCI Yeast Anticancer Drug Screen. Data for the rad50 strain (AID 155);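 note: 0% = growth of vehicle-only cultures of the same strain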; conditions: S. cerevisiae rad50 strain growth inhibition, stronger effect = higher value
How it was run: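 Growth of the mutant yeast was measured after compound exposure and referenced to vehicle-treated cultures.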

[11] = NCI Yeast Anticancer Drug Screen. Data for the mec2-1 strain (AID 157); conditions: S. cerevisiae mec2-1 strain, stronger effect = higher value
How it was run: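 Using mec2-1 yeast: add compound, measure growth, express inhibition versus vehicle-treated cultures.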

[12] = NCI Yeast Anticancer Drug Screen. Data for the rad14 strain (AID 159);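 note: 0% = growth of vehicle-treated control cultures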; conditions: S. cerevisiae rad14 strain growth inhibition, stronger effect = higher value
How it was run: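 Here, inhibition of yeast growth was measured after compound exposure, using a strain with a genetic defect in DNA damage repair and vehicle-treated cultures as the reference.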

[13] = NCI Yeast Anticancer Drug Screen. Data for the sgs1 mgt1 strain (AID 161);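 note: 0% = growth of cultures given vehicle only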; conditions: S. cerevisiae sgs1 mgt1 strain, stronger effect = higher value
How it was run: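 Growth of a repair-deficient yeast mutant was monitored after compound treatment and expressed as inhibition relative to vehicle-treated cultures.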

[14] = NCI Yeast Anticancer Drug Screen. Data for the CLN2oe strain (AID 163);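 note: 0% = growth of vehicle-only control cultures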; conditions: S. cerevisiae CLN2oe strain, stronger effect = higher value
How it was run: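 Whole-cell yeast growth assay. A strain engineered for altered cell-cycle control received compound, and inhibition relative to vehicle-treated cultures was recorded.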

[15] = NCI Yeast Anticancer Drug Screen. Data for the cln2 rad14 strain (AID 165);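 note: 0% = growth equal to vehicle treated cultures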; conditions: S. cerevisiae cln2 rad14 strain, stronger effect = higher value
How it was run: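 Yeast strain cln2 rad14, bearing defects in cell cycle control and DNA repair, serves as the test system; values reflect growth inhibition compared with vehicle.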

[16] = NCI Yeast Anticancer Drug Screen. Data for the bub3 strain (AID 167); conditions: S. cerevisiae bub3 mutant strain, stronger effect = higher value
How it was run: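 Whole-cell yeast assay. The mutant strain was incubated with compounds, and growth inhibition was determined by comparison with vehicle-treated cells.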

[17] = at 5.0 µM (retest, dose inferred, filed as 0.5)
[18] = at 50.0 µM (retest, dose inferred, filed as 5.0)

Measured: growth inhibition

Cc1cc(N(CCOS(C)(=O)=O)CCOS(C)(=O)=O)ccc1C=Nc1ccc(-c2csc(-c3ccccc3)n2)c(Cl)c1
inactive: [1]; at 1.2 µM -4% | [1]; at 3.7 µM 4% | [2]; at 1.2 µM -1% | [2]; at 3.7 µM 25% | [3]; at 1.2 µM 10% | [3]; at 3.7 µM 22% | [5]; at 1.2 µM 58%
86% (active) and 5% (inactive): [4]; [17]
active: [1]; at 11.0 µM 72% | [1]; at 33.0 µM 97% | [1]; at 100.0 µM 92% | [2]; at 11.0 µM 80% | [2]; at 33.0 µM 97% | [2]; at 100.0 µM 90% | [3]; at 11.0 µM 82% | [3]; at 33.0 µM 97% | [3]; at 100.0 µM 92% | [4]; [18] 95% and 96% | [4]; at 50.0 µM 95.2% | [5]; at 3.7 µM 83% | [5]; at 11.0 µM 94% | [5]; at 33.0 µM 97% | [5]; at 100.0 µM 89%

CSc1nnc(SC)nn1
active: [6]; at 100.0 µM 98% | [7]; at 100.0 µM 99% | [8]; at 100.0 µM 98% | [9]; at 33.0 µM 72% | [9]; at 100.0 µM 98% | [10]; [18] 98% | [10]; at 50.0 µM 82.2% | [10]; at 100.0 µM 96% | [11]; at 33.0 µM 77% | [11]; [18] 97% | [11]; at 50.0 µM 77.8% | [11]; at 100.0 µM 99% | [12]; at 33.0 µM 77% | [12]; at 100.0 µM 98% | [13]; [18] 99% | [13]; at 50.0 µM 82.8% | [14]; at 100.0 µM 98% | [15]; [18] 95% | [15]; at 50.0 µM 87.7% | [16]; at 33.0 µM 90% | [16]; [18] 98% | [16]; at 50.0 µM 93.1% | [16]; at 100.0 µM 99% | [1]; at 100.0 µM 99% | [2]; at 100.0 µM 99% | [3]; at 100.0 µM 98% | [4]; [18] 99% | [4]; at 50.0 µM 70.8% | [5]; at 100.0 µM 98%
inactive: [6]; at 1.2 µM 1% | [6]; at 3.7 µM 7% | [6]; at 11.0 µM 0% | [6]; at 33.0 µM 52% | [7]; at 1.2 µM -4% | [7]; at 3.7 µM -5% | [7]; at 11.0 µM -14% | [7]; at 33.0 µM 22% | [8]; at 1.2 µM 6% | [8]; at 3.7 µM 4% | [8]; at 11.0 µM -2% | [8]; at 33.0 µM 26% | [9]; at 1.2 µM 8% | [9]; at 3.7 µM 4% | [9]; at 11.0 µM 13% | [10]; at 1.2 µM -13% | [10]; at 3.7 µM -3% | [10]; [17] 51% | [10]; at 11.0 µM -2% | [10]; at 33.0 µM 45% | [11]; at 1.2 µM 9% | [11]; at 3.7 µM 1% | [11]; [17] 57% | [11]; at 11.0 µM 16% | [12]; at 1.2 µM -10% | [12]; at 3.7 µM 0% | [12]; at 11.0 µM 34% | [13]; [17] -10% | [14]; at 1.2 µM 12% | [14]; at 3.7 µM -6% | [14]; at 11.0 µM 15% | [14]; at 33.0 µM 31% | [15]; [17] 57% | [16]; at 1.2 µM 11% | [16]; at 3.7 µM 27% | [16]; [17] 34% | [16]; at 11.0 µM 65% | [1]; at 1.2 µM 9% | [1]; at 3.7 µM 5% | [1]; at 11.0 µM 3% | [1]; at 33.0 µM 38% | [2]; at 1.2 µM -2% | [2]; at 3.7 µM 6% | [2]; at 11.0 µM 15% | [2]; at 33.0 µM 55% | [3]; at 1.2 µM -2% | [3]; at 3.7 µM 3% | [3]; at 11.0 µM 0% | [3]; at 33.0 µM 44% | [4]; [17] 58% | [5]; at 1.2 µM -4% | [5]; at 3.7 µM 11% | [5]; at 11.0 µM 12% | [5]; at 33.0 µM 67%

CC(C)C(C)/C=C\C(C)C1CCC2C3=CC=C4CC(O)CCC4(C)C3CCC21C (centres undefined)
inactive: [6]; at 1.2 µM -1% | [6]; at 3.7 µM -2% | [6]; at 11.0 µM -1% | [6]; at 33.0 µM -1% | [6]; at 100.0 µM 17% | [7]; at 1.2 µM 2% | [7]; at 3.7 µM -1% | [7]; at 11.0 µM 0% | [7]; at 33.0 µM -3% | [7]; at 100.0 µM -3% | [8]; at 1.2 µM -2% | [8]; at 3.7 µM -3% | [8]; at 11.0 µM -9% | [8]; at 33.0 µM -9% | [8]; at 100.0 µM 1% | [9]; at 1.2 µM 0% | [9]; at 3.7 µM 3% | [9]; at 11.0 µM -1% | [9]; at 33.0 µM -9% | [9]; at 100.0 µM -4% | [10]; at 1.2 µM -1% | [10]; at 3.7 µM 5% | [10]; [17] 51% | [10]; at 11.0 µM -3% | [10]; at 33.0 µM -1% | [10]; at 100.0 µM 22% | [11]; at 1.2 µM 0% | [11]; at 3.7 µM 0% | [11]; at 11.0 µM -2% | [11]; at 33.0 µM -1% | [11]; at 50.0 µM 44.5% | [11]; at 100.0 µM -17% | [12]; at 1.2 µM -1% | [12]; at 3.7 µM 6% | [12]; at 11.0 µM 1% | [12]; at 33.0 µM -2% | [12]; at 100.0 µM 27% | [13]; [17] 17% | [13]; [18] 48% | [13]; at 50.0 µM 66.7% | [14]; at 1.2 µM 0% | [14]; at 3.7 µM -2% | [14]; at 11.0 µM -2% | [14]; at 33.0 µM -4% | [14]; at 100.0 µM 11% | [15]; at 50.0 µM 35.4% | [16]; at 1.2 µM -1% | [16]; at 3.7 µM 3% | [16]; at 11.0 µM -2% | [16]; at 33.0 µM -10% | [16]; at 50.0 µM 42% | [16]; at 100.0 µM 32% | [1]; at 1.2 µM 0% | [1]; at 3.7 µM 1% | [1]; at 11.0 µM 1% | [1]; at 33.0 µM 1% | [1]; at 100.0 µM 14% | [2]; at 1.2 µM -1% | [2]; at 3.7 µM -3% | [2]; at 11.0 µM -5% | [2]; at 33.0 µM -11% | [2]; at 100.0 µM 10% | [3]; at 1.2 µM -1% | [3]; at 3.7 µM -4% | [3]; at 11.0 µM -3% | [3]; at 33.0 µM -6% | [3]; at 100.0 µM 19% | [4]; [17] 40% | [5]; at 1.2 µM -2% | [5]; at 3.7 µM -5% | [5]; at 11.0 µM -13% | [5]; at 33.0 µM -19% | [5]; at 100.0 µM -7%
active: [10]; [18] 84% | [10]; at 50.0 µM 83.2% | [11]; [17] 89% | [11]; [18] 99% | [15]; [17] 91% | [15]; [18] 95% | [16]; [17] 99% | [16]; [18] 99% | [4]; [18] 81% | [4]; at 50.0 µM 86.5%
